# miR-122 inh = miR-122 sensor activation | activation, % at 12.5 µM | Huh7 psiCHECK-miR122 Renilla luciferase sensor, 48 h | AID 623901 | hit rate 0.14% among 340,000;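 active = mean activation of 30% or more, with every replicate also reaching 30%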;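 also: higher luciferase signal means stronger suppression of miR-122 activity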
# A number is an active result; 0 = inactive. Many of the other results were omitted from the sample, so hits are more common in it than they were.
SMILES,miR-122 inh
C[C@H](CO)N1C[C@H](C)[C@@H](CN(C)Cc2ccccc2F)Oc2ncc(/C=C/c3ccccc3)cc2C1=O,0
CCOC(=O)Nc1cc2c(c(N)n1)N=C(c1ccccc1)CN2,0
O=C(NC[C@H]1N[C@H](CO)[C@@H]1c1ccccc1)C1CCCC1,0
CC(C)C#Cc1ccc2c(c1)O[C@H](CN(C)C(=O)c1ccncc1)[C@@H](C)CN([C@@H](C)CO)S2(=O)=O,40.6
COCC(=O)N(C)C[C@@H]1Oc2cc(-c3cccc(F)c3)ccc2S(=O)(=O)N([C@H](C)CO)C[C@@H]1C,0
COCC#Cc1cnc2c(c1)C(=O)N([C@H](C)CO)C[C@@H](C)[C@H](CN(C)C(=O)C1CCOCC1)O2,0
CCC(=O)N(C)C[C@@H]1Oc2ncc(C#Cc3ccc(OC)cc3)cc2C(=O)N([C@@H](C)CO)C[C@@H]1C,0
C[C@@H]1CN([C@H](C)CO)C(=O)Cc2cc(NC(=O)Nc3cccc4ccccc34)ccc2O[C@@H]1CN(C)C(=O)Nc1cccc2ccccc12,0
C[C@@H]1CN([C@H](C)CO)S(=O)(=O)c2ccc(-c3ccccc3)cc2O[C@H]1CN(C)C(=O)C1CCCCC1,0
COc1nnc(-c2ccc(N3CCOCC3)c(NC(=O)c3ccccc3)c2)c2ccccc12,45.1
COCC(=O)N(C)C[C@H]1Oc2cc(-c3ccccc3)ccc2S(=O)(=O)N([C@H](C)CO)C[C@@H]1C,0
CCCC#Cc1ccc2c(c1)O[C@H](CN(C)C(=O)CC)[C@@H](C)CN([C@@H](C)CO)S2(=O)=O,0
NC(=O)c1cn(-c2ccccc2)nc1-c1cc2ccccc2oc1=O,77
C[C@@H]1CN([C@@H](C)CO)C(=O)c2cc(-c3cccc(F)c3)cnc2O[C@@H]1CN(C)C(=O)C1CCOCC1,0
C[C@H](CO)N1C[C@H](C)[C@H](CN(C)S(=O)(=O)c2cccs2)Oc2ncc(-c3cccc(C(F)(F)F)c3)cc2C1=O,0
Cc1cc(C(=O)Nc2cccc(O)c2)co1,35.7
CO[C@@H]1CN(C)C(=O)c2ccc(NS(=O)(=O)c3cccc(C)c3)cc2OC[C@@H](C)N(C(=O)Cc2cccnc2)C[C@H]1C,0
C[C@@H]1CN([C@H](C)CO)S(=O)(=O)c2ccc(-c3ccncc3)cc2O[C@H]1CN(C)Cc1ccccn1,0
C[C@@H]1CN([C@@H](C)CO)C(=O)c2cc(C#Cc3ccccn3)cnc2O[C@H]1CN(C)C(=O)CCN1CCCCC1,0
CCCNC(=O)C[C@@H]1CC[C@@H]2[C@H](COc3ccc(NC(=O)Nc4c(C)noc4C)cc3C(=O)N2C)O1,0
C[C@@H]1CN([C@H](C)CO)C(=O)c2cc(C#CC3(O)CCCC3)cnc2O[C@H]1CN(C)S(=O)(=O)c1ccc(F)cc1,0
C[C@H]1CN([C@@H](C)CO)C(=O)c2cc(-c3ccc(F)cc3)cnc2O[C@H]1CN(C)C(=O)c1cccnc1,0
CCC(=O)N(C)C[C@H]1Oc2ncc(-c3cccc(OC)c3)cc2C(=O)N([C@@H](C)CO)C[C@H]1C,0
COc1ccc(S(=O)(=O)N2CC[C@@H]3[C@@H](CO)N(C)c4ccc(-c5ccc(F)cc5)cc4[C@@H]32)cc1,0
CCCNC(=O)N(C)C[C@@H]1Oc2cc(-c3ccccc3)ccc2S(=O)(=O)N([C@H](C)CO)C[C@@H]1C,0
SMILES,miR-122 inh
C[C@@H]1CN([C@@H](C)CO)C(=O)c2cc(-c3cccc(F)c3)cnc2O[C@@H]1CN(C)Cc1ccncc1,0
CCN(CC)CCOc1cccc(C(C)C)c1,36
C/C=C/c1cnc2c(c1)C(=O)N([C@@H](C)CO)C[C@H](C)[C@@H](CN(C)C(=O)Cc1cccnc1)O2,0
CCCCCOC(=O)c1[nH]c2c(c1C)C(=O)CC(c1ccco1)C2 (stereo not drawn),0
CC(C)Oc1ccc(CNCCC2(C(C)C)CCOC(C)(C)C2)cc1 (stereo not drawn),70.5
CN(C[C@H]1N[C@@H](CO)[C@H]1c1ccc(-c2ccccc2)cc1)C(=O)C1CCC1,42.3
C/C=C/c1cnc2c(c1)C(=O)N([C@H](C)CO)C[C@@H](C)[C@H](CN(C)CC1CCOCC1)O2,0
O=CN1CCN(C(=O)c2ccccc2F)CC1,34
COCCNC(=O)C[C@@H]1CC[C@H]2[C@H](COc3ccc(NC(=O)Cc4ccccc4)cc3C(=O)N2C)O1,0
COc1ccc(NC(=O)N(C)C[C@H]2Oc3ncc(C4=CCCC4)cc3C(=O)N([C@@H](C)CO)C[C@H]2C)cc1,0
CC(C)CC#Cc1ccc2c(c1)O[C@H](CN(C)C(=O)NC1CCCC1)[C@@H](C)CN([C@@H](C)CO)S2(=O)=O,0
C[C@H](O)C#Cc1ccc2c(c1)O[C@H](CN(C)C(=O)c1ccncc1)[C@@H](C)CN([C@@H](C)CO)S2(=O)=O,0
COc1ccc(-c2c(-c3ccccc3)c(C(=O)C(=O)NCCCN(C)C)n3ccc4cc(OC)c(OC)cc4c23)cc1OC,37.5
COc1cccc(-c2cnc3c(c2)C(=O)N([C@@H](C)CO)C[C@@H](C)[C@H](CN(C)C(=O)CC2CC2)O3)c1,0
C[C@H](CO)N1C[C@H](C)[C@H](CN(C)Cc2ccccc2)Oc2ncc(-c3cccc(C#N)c3)cc2C1=O,0
COc1ccccc1CNc1nc(NCC2CC2)nc2ccsc12,43
C[C@H](CO)N1C[C@H](C)[C@@H](CN(C)C(=O)C2CCC2)Oc2ncc(C#CC3CCCC3)cc2C1=O,0
C[C@@H]1CN([C@H](C)CO)S(=O)(=O)c2ccc(-c3cncnc3)cc2O[C@@H]1CN(C)Cc1ccccc1,0
Cc1ccc(S(=O)(=O)Nc2ccc3ccccc3c2)cc1,0
C[C@H]1CN([C@@H](C)CO)S(=O)(=O)c2ccc(-c3cccc(C#N)c3)cc2O[C@H]1CN(C)Cc1ccccn1,0
C[C@@H]1CN([C@H](C)CO)C(=O)Cc2cc(NC(=O)Nc3cccc4ccccc34)ccc2O[C@@H]1CN(C)C(=O)NC1CCCCC1,0
C/C=C/c1cnc2c(c1)C(=O)N([C@@H](C)CO)C[C@@H](C)[C@@H](CN(C)C(=O)Cc1cccnc1)O2,0
Cc1noc(C)c1NC(=O)N(C)C[C@H]1Oc2cc(C#CCC(C)C)ccc2S(=O)(=O)N([C@@H](C)CO)C[C@H]1C,0
C[C@@H]1CN([C@H](C)CO)C(=O)c2cc(C3=CCCCC3)cnc2O[C@H]1CN(C)Cc1ccccc1C(=O)O,0
CCOC(=O)CSc1nnnn1-c1cccc2ccccc12,38
COc1ccc(NS(=O)(=O)c2ccc(N3CCOCC3)c(NC(=O)c3cccc(F)c3)c2)cc1,0
C[C@H](CO)N1C[C@H](C)[C@H](CN(C)S(C)(=O)=O)Oc2ncc(Br)cc2C1=O,0
C[C@H](CO)N1C[C@H](C)[C@H](CN(C)Cc2cccnc2)Oc2cc(C#C[C@@H](C)O)ccc2S1(=O)=O,0
C[C@H]1CN([C@@H](C)CO)C(=O)c2cc(-c3cccc(F)c3)cnc2O[C@@H]1CN(C)CC1CCCC1,0
C[C@H](CO)N1C[C@H](C)[C@@H](CN(C)Cc2ccccn2)Oc2cc(-c3cccc(C#N)c3)ccc2S1(=O)=O,0

# High-throughput results from PubChem.
